For four molecules, PXC50 and Percent Effect results are on record in ChEMBL document CHEMBL3988442, “University of Dundee, Small-Polar-MMV Screening Library” (2021).

The target in experiment [1] is T1, Methionyl-tRNA synthetase, putative (Leishmania donovani (strain BPK282A1)) (UniProt E9BF75).
T1 sequence (whole entry): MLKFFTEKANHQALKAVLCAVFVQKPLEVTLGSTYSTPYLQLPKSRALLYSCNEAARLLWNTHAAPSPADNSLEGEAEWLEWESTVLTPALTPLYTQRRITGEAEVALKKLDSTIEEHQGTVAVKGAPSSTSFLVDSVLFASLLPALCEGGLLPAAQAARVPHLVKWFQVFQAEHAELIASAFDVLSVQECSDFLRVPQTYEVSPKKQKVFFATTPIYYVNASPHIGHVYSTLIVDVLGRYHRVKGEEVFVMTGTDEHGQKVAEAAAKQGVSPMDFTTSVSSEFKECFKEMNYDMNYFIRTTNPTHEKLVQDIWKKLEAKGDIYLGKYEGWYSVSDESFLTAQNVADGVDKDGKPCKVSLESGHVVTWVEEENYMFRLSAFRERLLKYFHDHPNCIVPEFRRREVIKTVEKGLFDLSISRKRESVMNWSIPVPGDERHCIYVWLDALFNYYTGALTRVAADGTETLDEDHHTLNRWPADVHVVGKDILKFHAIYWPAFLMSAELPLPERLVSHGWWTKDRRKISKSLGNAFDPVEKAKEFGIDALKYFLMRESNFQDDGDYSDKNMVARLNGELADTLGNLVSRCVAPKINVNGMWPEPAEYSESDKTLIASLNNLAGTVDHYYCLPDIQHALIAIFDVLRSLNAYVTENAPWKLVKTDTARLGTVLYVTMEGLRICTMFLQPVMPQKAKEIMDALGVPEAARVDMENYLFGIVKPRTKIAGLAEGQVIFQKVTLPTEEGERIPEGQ
The experiment is described as follows: Leishmania donovani Methionine tRNA synthetase (LdMetRS):v7. Dose response assay. In kind it is functional. On the set-up: conc 80 nM, time 150 minutes.

The target in experiment [2] is Protein translocase subunit SecA (Escherichia coli (strain K12)) (UniProt P10408). The experiment is described as follows: Assay to Identify E. coli SecA ATPase Inhibitors. On the set-up: scale not given: direction of the effect not stated beside the values. In kind it is functional. The settings on record: 30 µM.
In experiment [3] the target is T2, Ubiquitin-activating enzyme e1, putative (Leishmania donovani (strain BPK282A1)) (UniProt E9BSI1).
T2 sequence (whole entry): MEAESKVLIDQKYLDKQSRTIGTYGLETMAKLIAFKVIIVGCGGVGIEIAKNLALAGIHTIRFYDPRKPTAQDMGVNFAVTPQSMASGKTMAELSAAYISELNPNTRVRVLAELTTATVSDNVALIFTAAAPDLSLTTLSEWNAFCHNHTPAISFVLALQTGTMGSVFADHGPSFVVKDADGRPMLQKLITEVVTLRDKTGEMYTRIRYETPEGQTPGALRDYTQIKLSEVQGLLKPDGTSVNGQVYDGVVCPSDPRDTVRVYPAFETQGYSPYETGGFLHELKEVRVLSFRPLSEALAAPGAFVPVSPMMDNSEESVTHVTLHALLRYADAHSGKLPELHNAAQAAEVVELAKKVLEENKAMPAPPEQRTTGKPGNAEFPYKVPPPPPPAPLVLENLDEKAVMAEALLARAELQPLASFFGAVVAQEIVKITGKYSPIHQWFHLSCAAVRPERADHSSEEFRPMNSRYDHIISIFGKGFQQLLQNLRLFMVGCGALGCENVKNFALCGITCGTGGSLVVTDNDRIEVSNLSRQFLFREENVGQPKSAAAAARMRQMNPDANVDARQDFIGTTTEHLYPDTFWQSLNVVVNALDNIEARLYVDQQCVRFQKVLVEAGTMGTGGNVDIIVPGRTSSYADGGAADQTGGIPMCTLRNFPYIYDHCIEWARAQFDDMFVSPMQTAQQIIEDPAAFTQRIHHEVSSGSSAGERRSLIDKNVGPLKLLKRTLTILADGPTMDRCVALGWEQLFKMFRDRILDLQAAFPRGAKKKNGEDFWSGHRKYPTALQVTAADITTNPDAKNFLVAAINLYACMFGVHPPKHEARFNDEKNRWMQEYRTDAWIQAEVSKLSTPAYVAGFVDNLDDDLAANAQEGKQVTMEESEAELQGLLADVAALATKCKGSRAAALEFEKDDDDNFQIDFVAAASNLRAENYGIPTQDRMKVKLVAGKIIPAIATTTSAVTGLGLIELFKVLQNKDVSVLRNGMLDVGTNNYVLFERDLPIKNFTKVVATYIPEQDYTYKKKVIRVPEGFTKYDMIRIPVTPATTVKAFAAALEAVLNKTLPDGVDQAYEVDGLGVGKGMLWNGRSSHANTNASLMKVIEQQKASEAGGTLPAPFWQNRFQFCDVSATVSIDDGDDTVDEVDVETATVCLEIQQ
Put plainly: Leishmania donovani Ubiquitin Activating Enzyme (LdE1). To be noted: 30 µM. On the set-up: scale not given: direction of the effect not stated beside the values. In kind it is functional.

For experiment [4], the target named is AMP-activated protein kinase, AMPK (Homo sapiens) (UniProt P54646+O43741+P54619+Q9UGJ0+Q9Y478+Q13131+Q9UGI9). The experiment is described as follows: AMP-dependent Kinase enzyme assay. An in vitro enzyme assay that detects ADP turnover that is directly proportional to AMPK activity. This uses naive AMPK that is activated during the assay with MK-8722. It is filed as functional. Details: scale not given: direction of the effect not stated beside the values. To be noted: 30 µM.

Experiment [5] has as its target Sialic acid-binding Ig-like lectin 9 (Homo sapiens) (UniProt Q9Y336). The experiment is described as follows: Hs-Siglec9 ALPHAscreen SOP 20170721. To be noted: 10 µM. On the set-up: scale not given: direction of the effect not stated beside the values.
Experiment [6] concerns Trypanosoma cruzi. Put plainly: Trypanosoma cruzi phosphomannomutase and mannose-1-phosphate guanylyltransferase assay. In kind it is functional. Details: scale not given: direction of the effect not stated beside the values. To be noted: 10 µM.
Experiment [7] has as its target T3, Arginase-2, mitochondrial (Homo sapiens) (UniProt P78540).
T3 sequence (whole entry): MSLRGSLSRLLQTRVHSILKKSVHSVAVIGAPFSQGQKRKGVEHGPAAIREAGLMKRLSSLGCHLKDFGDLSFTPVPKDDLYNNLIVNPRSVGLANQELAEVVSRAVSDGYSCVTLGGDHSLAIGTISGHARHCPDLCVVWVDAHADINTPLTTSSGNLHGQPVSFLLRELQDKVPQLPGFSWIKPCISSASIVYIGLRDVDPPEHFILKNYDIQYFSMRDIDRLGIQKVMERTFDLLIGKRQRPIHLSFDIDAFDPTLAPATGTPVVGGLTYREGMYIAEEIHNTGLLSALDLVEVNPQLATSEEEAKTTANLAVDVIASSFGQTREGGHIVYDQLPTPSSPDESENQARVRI
The experiment is described as follows: in vitro enzyme assay to detect the production of urea directly proportional to the activity of Arginase II. In kind it is functional. On the set-up: scale not given: in the data most compounds retested in dose-response had high values. The settings on record: 33.3 µM.

Experiment [8] concerns the target T4, Proteasome subunit beta (Trypanosoma cruzi) (UniProt O96673).
T4 sequence (whole entry): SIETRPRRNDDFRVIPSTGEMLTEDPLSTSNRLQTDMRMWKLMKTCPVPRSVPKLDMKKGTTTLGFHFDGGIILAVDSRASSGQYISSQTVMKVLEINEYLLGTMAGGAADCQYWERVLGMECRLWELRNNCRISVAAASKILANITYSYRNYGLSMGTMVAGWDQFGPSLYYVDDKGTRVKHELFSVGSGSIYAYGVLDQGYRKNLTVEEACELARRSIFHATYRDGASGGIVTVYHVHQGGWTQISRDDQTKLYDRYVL
Put plainly: Trypanosoma cruzi proteasome chymotrypsin-like activity (TcProtChymo) assay. On the set-up: scale not given: in the data most compounds retested in dose-response had high values. The settings on record: 9.37 µM. It is filed as functional.

Experiment [9] is filed under the species Homo sapiens. The experiment is described as follows: To identify inhibition of the IFN signalling (Jak-Stat) pathway via expression of an eGFP reporter gene under the control of an IFN-stimulated response element (ISRE) containing MxA promoter. In kind it is functional. Details: scale not given: direction of the effect not stated beside the values. To be noted: 30 µM.

Experiment [10] concerns the target T5, Tyrosyl-tRNA synthetase, putative (Trypanosoma cruzi (strain CL Brener)) (UniProt Q4DSP6).
T5 sequence (whole entry): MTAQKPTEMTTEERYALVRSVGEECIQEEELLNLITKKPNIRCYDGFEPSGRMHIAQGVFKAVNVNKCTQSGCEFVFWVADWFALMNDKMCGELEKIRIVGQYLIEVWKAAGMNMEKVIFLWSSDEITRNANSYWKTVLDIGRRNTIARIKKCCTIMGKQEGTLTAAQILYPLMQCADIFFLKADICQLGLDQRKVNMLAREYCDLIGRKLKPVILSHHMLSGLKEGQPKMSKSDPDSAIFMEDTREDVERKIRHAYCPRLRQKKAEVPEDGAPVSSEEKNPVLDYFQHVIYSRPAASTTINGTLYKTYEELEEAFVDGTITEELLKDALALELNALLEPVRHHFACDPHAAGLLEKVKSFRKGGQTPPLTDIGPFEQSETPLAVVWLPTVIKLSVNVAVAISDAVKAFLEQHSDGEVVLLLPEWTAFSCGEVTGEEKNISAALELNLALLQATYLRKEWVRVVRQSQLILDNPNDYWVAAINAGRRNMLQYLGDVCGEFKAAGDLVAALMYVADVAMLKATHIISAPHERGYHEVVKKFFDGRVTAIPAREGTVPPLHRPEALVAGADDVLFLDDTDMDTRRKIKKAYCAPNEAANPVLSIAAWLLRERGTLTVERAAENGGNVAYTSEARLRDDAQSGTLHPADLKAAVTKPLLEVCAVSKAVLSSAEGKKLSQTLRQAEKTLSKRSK
Put plainly: Trypanosoma cruzi tyrosyl tRNA synthetase (TcYRS) _High Tyrosine SOP. To be noted: 30 µM. In kind it is functional. On the set-up: scale not given: in the data most compounds retested in dose-response had high values.

Experiment [11] has as its target T5, Tyrosyl-tRNA synthetase, putative (Trypanosoma cruzi (strain CL Brener)). The experiment is described as follows: Trypanosoma cruzi tyrosyl tRNA synthetase (TcYRS) SOP. It is filed as functional. Details: scale not given: direction of the effect not stated beside the values. The settings on record: 30 µM.
Experiment [12] deals with Chromo domain-containing protein 1 (Saccharomyces cerevisiae (strain ATCC 204508 / S288c) (Baker's yeast)) (UniProt P32657). Put plainly: ScCHD-1 Enzyme Inhibition Assay. On the set-up: scale not given: in the data most compounds retested in dose-response had high values. To be noted: 30 µM. It is filed as functional.

Structures are written as SMILES. For some assays here: Entries with a potency or affinity are not part of this list.

Chain of Sialic acid-binding Ig-like lectin 9 (Homo sapiens) (Q9Y336 whole entry): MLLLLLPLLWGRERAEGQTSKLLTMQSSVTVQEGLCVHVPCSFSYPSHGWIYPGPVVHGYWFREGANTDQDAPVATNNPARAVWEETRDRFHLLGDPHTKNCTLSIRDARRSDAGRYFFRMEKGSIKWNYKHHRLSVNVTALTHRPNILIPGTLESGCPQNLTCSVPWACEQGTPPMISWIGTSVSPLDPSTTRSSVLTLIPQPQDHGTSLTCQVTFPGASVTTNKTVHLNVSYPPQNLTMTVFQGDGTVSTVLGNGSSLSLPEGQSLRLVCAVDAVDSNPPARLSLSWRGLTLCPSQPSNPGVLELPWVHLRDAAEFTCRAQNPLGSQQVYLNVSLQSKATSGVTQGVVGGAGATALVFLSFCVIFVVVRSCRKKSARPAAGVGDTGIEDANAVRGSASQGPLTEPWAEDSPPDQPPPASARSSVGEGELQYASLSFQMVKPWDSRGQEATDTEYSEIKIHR
Chain of Protein translocase subunit SecA (Escherichia coli (strain K12)) (P10408 whole entry): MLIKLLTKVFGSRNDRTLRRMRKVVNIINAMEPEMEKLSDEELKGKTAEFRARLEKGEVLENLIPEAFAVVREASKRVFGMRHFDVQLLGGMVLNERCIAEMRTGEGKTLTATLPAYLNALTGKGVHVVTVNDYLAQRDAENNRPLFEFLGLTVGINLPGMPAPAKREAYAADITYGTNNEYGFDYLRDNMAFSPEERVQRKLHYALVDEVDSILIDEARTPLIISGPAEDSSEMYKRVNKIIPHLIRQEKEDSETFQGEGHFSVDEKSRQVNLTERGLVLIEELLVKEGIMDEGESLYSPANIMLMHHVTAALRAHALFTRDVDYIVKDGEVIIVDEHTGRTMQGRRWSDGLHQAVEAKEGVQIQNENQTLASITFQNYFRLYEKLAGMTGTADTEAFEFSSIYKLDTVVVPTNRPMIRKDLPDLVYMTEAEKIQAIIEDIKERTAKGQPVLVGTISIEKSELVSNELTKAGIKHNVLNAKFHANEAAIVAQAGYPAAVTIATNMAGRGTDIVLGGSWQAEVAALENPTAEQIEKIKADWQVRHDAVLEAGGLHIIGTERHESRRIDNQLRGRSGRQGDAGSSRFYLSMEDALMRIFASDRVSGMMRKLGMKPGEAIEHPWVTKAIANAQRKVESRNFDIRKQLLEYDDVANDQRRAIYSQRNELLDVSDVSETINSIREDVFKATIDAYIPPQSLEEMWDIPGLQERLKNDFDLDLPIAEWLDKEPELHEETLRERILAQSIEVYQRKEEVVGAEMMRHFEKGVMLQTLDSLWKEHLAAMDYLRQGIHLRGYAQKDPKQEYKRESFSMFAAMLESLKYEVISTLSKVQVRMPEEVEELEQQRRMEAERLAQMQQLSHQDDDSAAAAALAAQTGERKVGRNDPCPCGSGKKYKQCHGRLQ
Chain of Chromo domain-containing protein 1 (Saccharomyces cerevisiae (strain ATCC 204508 / S288c) (Baker's yeast)) (P32657 whole entry, the tested form may be a part): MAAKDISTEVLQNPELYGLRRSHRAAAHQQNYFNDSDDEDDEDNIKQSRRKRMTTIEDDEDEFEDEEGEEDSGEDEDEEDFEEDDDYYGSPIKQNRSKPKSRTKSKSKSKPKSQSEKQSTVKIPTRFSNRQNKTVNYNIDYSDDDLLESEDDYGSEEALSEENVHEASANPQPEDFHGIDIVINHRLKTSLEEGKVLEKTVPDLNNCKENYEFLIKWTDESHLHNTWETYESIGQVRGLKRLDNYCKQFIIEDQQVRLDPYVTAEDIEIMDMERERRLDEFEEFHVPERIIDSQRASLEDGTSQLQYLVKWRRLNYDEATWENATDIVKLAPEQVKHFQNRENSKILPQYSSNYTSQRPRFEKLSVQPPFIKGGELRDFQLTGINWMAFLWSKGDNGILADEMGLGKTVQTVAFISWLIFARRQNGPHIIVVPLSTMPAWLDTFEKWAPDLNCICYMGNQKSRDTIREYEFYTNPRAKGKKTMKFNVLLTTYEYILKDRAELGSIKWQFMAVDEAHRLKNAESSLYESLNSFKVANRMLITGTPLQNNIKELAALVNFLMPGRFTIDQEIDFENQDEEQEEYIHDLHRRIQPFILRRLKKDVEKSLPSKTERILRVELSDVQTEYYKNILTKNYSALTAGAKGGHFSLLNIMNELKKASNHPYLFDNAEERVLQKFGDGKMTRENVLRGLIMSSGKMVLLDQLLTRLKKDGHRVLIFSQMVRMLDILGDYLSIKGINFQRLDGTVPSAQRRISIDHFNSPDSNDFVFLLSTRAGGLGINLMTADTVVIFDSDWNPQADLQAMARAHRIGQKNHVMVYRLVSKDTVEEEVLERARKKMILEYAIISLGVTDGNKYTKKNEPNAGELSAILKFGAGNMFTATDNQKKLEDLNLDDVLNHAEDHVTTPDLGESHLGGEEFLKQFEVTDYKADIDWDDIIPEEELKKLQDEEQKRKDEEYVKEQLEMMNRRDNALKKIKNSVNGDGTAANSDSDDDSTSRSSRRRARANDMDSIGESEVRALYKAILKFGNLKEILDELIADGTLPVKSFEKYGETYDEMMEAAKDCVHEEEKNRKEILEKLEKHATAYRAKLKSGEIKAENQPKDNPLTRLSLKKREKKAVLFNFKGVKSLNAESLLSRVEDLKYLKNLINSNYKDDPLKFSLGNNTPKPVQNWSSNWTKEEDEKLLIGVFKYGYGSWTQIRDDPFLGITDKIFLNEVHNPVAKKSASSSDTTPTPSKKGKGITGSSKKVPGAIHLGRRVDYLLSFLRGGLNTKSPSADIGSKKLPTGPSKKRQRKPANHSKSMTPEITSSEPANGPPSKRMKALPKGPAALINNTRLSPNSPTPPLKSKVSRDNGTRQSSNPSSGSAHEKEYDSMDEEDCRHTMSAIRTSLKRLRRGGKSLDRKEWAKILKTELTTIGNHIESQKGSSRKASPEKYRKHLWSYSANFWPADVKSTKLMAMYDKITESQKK

Turning to `Fc1cccc(N2C[C@H]3CCN(c4cccnc4)C[C@H]3C2)c1`, the PXC50 in experiment [1] (MAX_EFFECT 35.84229391), in experiment [1] (MAX_EFFECT 42.57425743) and in [1] (MAX_EFFECT 45.65217391) was < 4 in each case. Besides, the Percent Effect was -5.24% in experiment [2]; -27% in experiment [3]; 0.0628% in experiment [4]; -4.58% in experiment [5]; -1.95% in experiment [6]; -1.67% in [7]. Besides, the Percent Effect was 9.38% in [8]; 31.8% in [9]; 23.8% in [10]; 25.6% in experiment [11]; 3.63% in [12].
With `COc1ccccc1C1(CNc2nnc(C)c(C)c2C#N)CCCC1`, the PXC50 is 4.21 in [1] (BOTTOM 3.334115973, HILLSLOPE 1.087838863, MAX_EFFECT 53.16698656, TOP 83.15988554); < 4 in experiment [1] (MAX_EFFECT 37.68115942); < 4 in [1] (MAX_EFFECT 40.13605442); < 4 in experiment [1] (MAX_EFFECT 44.81658692); < 4 in experiment [1] (MAX_EFFECT 49.91243433).
On to `CN(c1ncnc2ccccc12)C1CCCN(c2cccnn2)C1` (centres undefined), for which the PXC50 in experiment [1] (BOTTOM 0.59496429, HILLSLOPE 1.142527095, MAX_EFFECT 61.72248804, TOP 100.0) stood at 4.15; in experiment [1] (BOTTOM 4.775047561, HILLSLOPE 1.968197794, MAX_EFFECT 73.89635317, TOP 73.89635317) it was 4.48; in [1] (BOTTOM 7.086189247, HILLSLOPE 1.125976509, MAX_EFFECT 60.07005254, TOP 100.0), 4.1; in experiment [1] (BOTTOM 8.519162934, HILLSLOPE 1.512392504, MAX_EFFECT 75.36231884, TOP 100.0), 4.28; in experiment [1] (BOTTOM -1.496045735, HILLSLOPE 1.12468747, MAX_EFFECT 69.3877551, TOP 100.0), 4.34.
As to `CC(C)C[C@H](N)COc1cccc(F)c1Oc1cccc(Cl)c1`, the PXC50 in experiment [1] (BOTTOM 6.91310013, HILLSLOPE 1.495350679, MAX_EFFECT 83.36221837, TOP 100.0) stood at 4.36; in [1] (BOTTOM 8.664927698, HILLSLOPE 1.748800753, MAX_EFFECT 77.85234899, TOP 95.40759793) it was 4.33; in [1] (BOTTOM 9.147353303, HILLSLOPE 1.551603339, MAX_EFFECT 81.25, TOP 100.0) it was 4.34; in [1] (BOTTOM -0.863158235, HILLSLOPE 2.70922767, MAX_EFFECT 71.29186603, TOP 83.59060963) it was 4.29; in [1] (BOTTOM -4.44021311, HILLSLOPE 1.559741226, MAX_EFFECT 77.3512476, TOP 100.0) it was 4.35.
